Reference: ChEMBL document CHEMBL4513154, “CO-ADD screening of Jain University (India) compounds”
Potency and affinity values are given separately.

Key:
Klebsiella pneumoniae = conditions: Concentration 32 ug.mL-1; ASSAY_TEST Inhibition of Bacterial Growth; detection method Absorption (OD600); MEDIA CAMHB; plate type 384well; NBS; CORNING #3640; time 18 hr
Candida albicans = conditions: 32 ug/mL
Cryptococcus neoformans = conditions: Concentration 32 ug.mL-1; ASSAY_TEST Inhibition of Fungal Growth; detection method Resazurin; Absorption (OD600-OD570); plate type 384well; NBS; CORNING #3640

Nc1nc(Nc2ccccc2)sc1-c1nc2ccccc2c(=O)n1-c1ccc(Cl)cc1
Inhibition (Klebsiella pneumoniae): -25.33%
Inhibition (Candida albicans): 3.54%
Inhibition (Cryptococcus neoformans): -43.66%

CCc1ccc(Nc2nc(N)c(-c3nc4ccccc4c(=O)n3-c3ccccc3)s2)cc1
Inhibition (Klebsiella pneumoniae): 10.03%
Inhibition (Candida albicans): 6%
Inhibition (Cryptococcus neoformans): -53.41%

CCc1ccc(Nc2nc(N)c(-c3nc4ccccc4c(=O)n3-c3ccc(Cl)cc3)s2)cc1
Inhibition (Klebsiella pneumoniae): 12.28%
Inhibition (Candida albicans): 0.52%
Inhibition (Cryptococcus neoformans): -34.77%

N#Cc1ccccc1-c1ccc(Cn2c(-c3cscn3)nc3c(Cl)cccc32)cc1
Inhibition (Klebsiella pneumoniae): -3.22%
Inhibition (Candida albicans): 5.26%
Inhibition (Cryptococcus neoformans): -8.16%

N=C(Nc1ccccc1Cl)c1cscn1
Inhibition (Klebsiella pneumoniae): 17.83%
Inhibition (Candida albicans): 2.14%
Inhibition (Cryptococcus neoformans): -8.23%

Clc1cccc2c1nc(-c1cscn1)n2Cc1ccccc1
Inhibition (Klebsiella pneumoniae): 10.03%
Inhibition (Candida albicans): 5.46%
Inhibition (Cryptococcus neoformans): -32.31%

Cn1c(-c2cscn2)nc2c(Cl)cccc21
Inhibition (Klebsiella pneumoniae): -3.44%
Inhibition (Candida albicans): 4.84%
Inhibition (Cryptococcus neoformans): -43.05%

Clc1ccc2nc(-c3cscn3)n(Cc3ccccc3)c2c1
Inhibition (Klebsiella pneumoniae): 10.47%
Inhibition (Candida albicans): 0.38%
Inhibition (Cryptococcus neoformans): -41.97%

N#Cc1ccccc1-c1ccc(Cn2c(-c3cscn3)nc3cc(Cl)ccc32)cc1
Inhibition (Klebsiella pneumoniae): 8%
Inhibition (Candida albicans): -1.51%
Inhibition (Cryptococcus neoformans): -36.18%

N#Cc1ccc(Cn2c(-c3cscn3)nc3c(Cl)cccc32)cc1
Inhibition (Klebsiella pneumoniae): -10.25%
Inhibition (Candida albicans): 4.47%
Inhibition (Cryptococcus neoformans): -42.41%

N#Cc1ccccc1-c1ccc(Cn2c(-c3cscn3)nc3ccc(Cl)cc32)cc1
Inhibition (Klebsiella pneumoniae): 6.08%
Inhibition (Candida albicans): 1.5%
Inhibition (Cryptococcus neoformans): -28.09%

Nc1nc(Nc2ccccc2)sc1-c1nc2ccccc2c(=O)n1-c1ccccc1
Inhibition (Klebsiella pneumoniae): 11.02%
Inhibition (Candida albicans): 6.03%
Inhibition (Cryptococcus neoformans): -28.85%

CCc1ccc(-n2c(-c3sc(Nc4ccccc4)nc3N)nc3ccccc3c2=O)cc1
Inhibition (Klebsiella pneumoniae): -7.9%
Inhibition (Candida albicans): 0.25%
Inhibition (Cryptococcus neoformans): -54.61%

Nc1nc(Nc2ccc(Cl)cc2)sc1-c1nc2ccccc2c(=O)n1-c1ccccc1
Inhibition (Klebsiella pneumoniae): 6.62%
Inhibition (Candida albicans): 3.78%
Inhibition (Cryptococcus neoformans): -54.18%

O=[N+]([O-])c1ccc(Cn2c(-c3cscn3)nc3ccccc32)cc1
Inhibition (Klebsiella pneumoniae): 13.21%
Inhibition (Candida albicans): 3.4%
Inhibition (Cryptococcus neoformans): -41.75%

N=C(Nc1ccccc1)c1cscn1
Inhibition (Klebsiella pneumoniae): -2.19%
Inhibition (Candida albicans): 6.13%
Inhibition (Cryptococcus neoformans): 4.1%

Clc1cccc2[nH]c(-c3cscn3)nc12
Inhibition (Klebsiella pneumoniae): 5.98%
Inhibition (Candida albicans): 15%
Inhibition (Cryptococcus neoformans): -19.67%

N#Cc1ccccc1-c1ccc(Cn2c(-c3cscn3)nc3ccccc32)cc1
Inhibition (Klebsiella pneumoniae): 13.6%
Inhibition (Candida albicans): 1.96%
Inhibition (Cryptococcus neoformans): -25.26%

CC(C)c1ccc(Cn2c(-c3cscn3)nc3c(Cl)cccc32)cc1
Inhibition (Klebsiella pneumoniae): 2.02%
Inhibition (Candida albicans): 2.25%
Inhibition (Cryptococcus neoformans): -5.86%

Cn1c(-c2cscn2)nc2cc(Cl)ccc21
Inhibition (Klebsiella pneumoniae): 8.32%
Inhibition (Candida albicans): 0.35%
Inhibition (Cryptococcus neoformans): -39.47%

Fc1cc(Cn2c(-c3cscn3)nc3c(Cl)cccc32)cc(C(F)(F)F)c1
Inhibition (Klebsiella pneumoniae): -0.75%
Inhibition (Candida albicans): 3.24%
Inhibition (Cryptococcus neoformans): -8.45%

CCc1ccc(Nc2nc(N)c(-c3nc4ccccc4c(=O)n3-c3ccc(CC)cc3)s2)cc1
Inhibition (Klebsiella pneumoniae): 12.46%
Inhibition (Candida albicans): 3.1%
Inhibition (Cryptococcus neoformans): -48.5%

Clc1ccc2c(c1)nc(-c1cscn1)n2Cc1ccccc1
Inhibition (Klebsiella pneumoniae): 12.29%
Inhibition (Candida albicans): 1.89%
Inhibition (Cryptococcus neoformans): -24.56%
